Experimental data: PubChem BioAssay (NCATS)
Values joined by “and” are separate entries in the source; they are usually repeats but may differ in a detail not shown here. Equal entries are not always repeated. Inconclusive results are not listed. A call without a number means that no potency is given here. A number with no mark means an inactive call. Active and inactive are the calls of the source. Calls follow the shape of the dose curve; as a rule, active = well fitted curve in the direction sought with a large enough effect; inconclusive = small, poorly fitted or top-dose-only effect, or another doubt; inactive = no such curve, though single readings can be large; an effect the other way counts as inactive or inconclusive.

Assays:
[1] = system: Zika virus NS2B-NS3 protease; assay: Primary screen GU AMC qHTS for Zika virus inhibitors (AID 1347154); conditions: Zika NS2B-NS3 unlinked protease, AMC fluorogenic substrate; series mostly up to 54.1 µM; also: nearly all actives have a fitted effect of over 70% in size
Method in brief: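 Fluorogenic AMC-substrate cleavage by noncovalent NS2B-NS3 protease complex (25 nM, pH 8.0 Tris buffer with Tween 20) followed for 15 minutes at room temperature (~20% conversion). Percent inhibition from ex340/em450 signal change, fitted by 4-parameter Hill equation.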

[2] = system: Zika virus NS2B-NS3 protease (linked construct); assay: Primary screen NINDS Rhodamine qHTS for Zika virus inhibitors (AID 1347160); conditions: purified NS2B-NS3 protease, Rhodamine110 substrate fluorescence; series mostly up to 57.1 µM; also: nearly all actives have a fitted effect of over 55% in size; also: potency is read from the fitted curve at half-maximal effect
Method in brief: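 Enzyme (25 nM, linked NS2B-NS3) was preincubated 15 min with compound in 10 mM Tris-HCl pH 8.0, 0.01% Tween 20. Rhodamine110 substrate (1.5 microM) was then added and fluorescence read at start and after 15 min.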

[3] = biological target: Furin (Homo sapiens) (UniProt P09958); assay: Furin counterscreen qHTS for Zika virus inhibitors (AID 1347149); conditions: furin enzymatic counterscreen, fluorogenic substrate; series mostly up to 114 µM;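 also: purified recombinant full-length human furin enzyme at 5 nM; fluorescence gain from furin cutting a BOC-RVRR-AMC peptide substrate over 15 min; top concentration of the series differs between compounds; nearly all actives have a fitted effect of over 70% in size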
Method in brief: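 Counterscreen measures cleavage of 2 microM BOC-RVRR-AMC, below its ~15 microM Km, by 5 nM full-length human furin at pH 7.0 after a 15-min compound preincubation. Inhibition derives from the 15-min fluorescence increase at 37C.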

[4] = system: Zika virus NS2B-NS3 protease (unlinked); assay: Optimization of GU AMC qHTS for Zika virus inhibitors: Unlinked NS2B-NS3 protease assay (AID 1347151); conditions: recombinant ZIKV NS2B-NS3 protease, fluorogenic AMC substrate; series mostly up to 114 µM; also: nearly all actives have a fitted effect of over 80% in size
Method in brief: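 Noncovalent complex of NS2B hydrophilic domain and NS3 protease domain, 25 nM final, in 10 mM Tris-HCl pH 8.0, 0.01% Tween 20. AMC fluorescence change over 15 min at room temperature was fitted to a 4-parameter Hill equation.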

[5] = system: Zika virus NS2B-NS3 protease (unlinked complex); assay: Primary screen GU Rhodamine qHTS for Zika virus inhibitors: Unlinked NS2B-NS3 protease assay (AID 1347159); conditions: Recombinant ZIKV NS2B-NS3 protease, Rhodamine110 substrate fluorescence; series mostly up to 107 µM; also: nearly all actives have a fitted effect of over 60% in size; also: potency is read from the fitted curve at half-maximal effect
Method in brief: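 Enzyme 25 nM in Tris-HCl pH 8.0 + 0.01% Tween 20; compounds up to 114 microM, 15 min RT dark; + Rhod110 substrate 1.5 microM; read t0 and 15 min; delta fluorescence → % inhibition → 4-parameter Hill fit.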

[6] = Confirmatory screen GU Rhodamine qHTS for Zika virus inhibitors qHTS (AID 1347157); conditions: purified enzyme assay, Rhodamine110 substrate fluorescence, 15 min; series mostly up to 114 µM; also: nearly all actives have a fitted effect of over 70% in size; also: potency is read from the fitted curve at half-maximal effect
Method in brief: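 A qHTS format was used, with compound concentrations ranging up to 114 microM. Each compound was preincubated with 25 nM NS2B-NS3 protease, and the substrate was then added at 1.5 microM. Curves were fitted with a 4-parameter Hill model.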

[7] = Confirmatory screen NINDS Rhodamine qHTS for Zika virus inhibitors (AID 1347161); conditions: purified enzyme assay, Rhodamine110 substrate fluorescence, 15 min; series mostly up to 114 µM; also: nearly all actives have a fitted effect of over 60% in size; also: potency is read from the fitted curve at half-maximal effect;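 as to activity change, negative = inhibition: purified Zika NS2B-NS3 protease with linked NS2B cofactor domain and Rhodamine110 peptide substrate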
Method in brief: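 Single-chain NS2B-NS3 protease, 25 nM, pH 8.0; compounds preincubated 15 min. Activity: Rhodamine110 release from 1.5 microM substrate over 15 min, room temperature, data fitted to 4-parameter Hill.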

[8] = ZIKV-mCherry secondary qHTS for Zika virus inhibitors (AID 1347158); conditions: Vero cells, ZIKV-mCherry infection imaging, 48-72 h; series mostly up to 49.2 µM; also: top concentration of the series differs between compounds
Method in brief: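 Compounds were tested in Vero monkey kidney cells infected with recombinant mCherry-expressing Zika virus at MOI 1 for 48-72 h at 37 °C. Fixed cells were nuclear-stained and imaged, and infection rate was taken as the fraction of mCherry-positive cells.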

[9] = system: Zika virus NS2B-NS3 protease (linked construct); assay: Confirmatory screen NINDS AMC qHTS for Zika virus inhibitors (AID 1347152); conditions: Purified linked NS2B-NS3, AMC substrate fluorescence; also: potency is read from the fitted curve at half-maximal effect; nearly all actives have a fitted effect of over 70% in size
Method in brief: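 Purified NS2B-NS3 protease with NS2B hydrophilic domain linked to NS3 protease domain by flexible linker, 1 nM final in 10 mM Tris-HCl pH 8.0, 0.01% Tween 20. Compounds preincubated 15 min, room temperature; Bz-Nle-KRR-AMC 10 microM (Km 18.3 µM); 15-min fluorescence change, 4-parameter Hill fit.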

Chain of Furin (Homo sapiens) (P09958 whole entry, looked up): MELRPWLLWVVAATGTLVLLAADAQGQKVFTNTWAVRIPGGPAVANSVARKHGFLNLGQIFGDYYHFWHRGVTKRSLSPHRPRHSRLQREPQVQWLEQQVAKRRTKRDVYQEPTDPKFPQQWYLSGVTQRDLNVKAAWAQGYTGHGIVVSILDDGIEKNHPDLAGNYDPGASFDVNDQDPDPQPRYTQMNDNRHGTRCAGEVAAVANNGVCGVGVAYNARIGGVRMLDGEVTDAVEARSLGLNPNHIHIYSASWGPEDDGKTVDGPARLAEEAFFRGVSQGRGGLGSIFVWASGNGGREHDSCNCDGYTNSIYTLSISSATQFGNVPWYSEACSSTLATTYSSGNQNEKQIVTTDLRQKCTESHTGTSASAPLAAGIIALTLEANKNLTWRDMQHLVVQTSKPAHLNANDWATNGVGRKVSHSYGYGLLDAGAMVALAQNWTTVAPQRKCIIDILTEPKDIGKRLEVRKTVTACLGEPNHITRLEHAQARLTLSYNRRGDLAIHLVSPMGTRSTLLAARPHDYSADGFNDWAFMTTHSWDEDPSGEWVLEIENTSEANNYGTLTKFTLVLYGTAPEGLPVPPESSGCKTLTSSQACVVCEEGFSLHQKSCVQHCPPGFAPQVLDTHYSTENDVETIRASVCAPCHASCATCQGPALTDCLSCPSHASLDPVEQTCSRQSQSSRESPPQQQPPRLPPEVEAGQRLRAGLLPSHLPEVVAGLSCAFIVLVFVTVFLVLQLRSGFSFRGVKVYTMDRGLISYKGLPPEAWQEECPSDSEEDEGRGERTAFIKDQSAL

With `O=C(O)Cc1nn(Cc2ccc(Br)cc2F)c(=O)c2ccccc12` as the compound, how does the outcome [1] read?
Its outcome is “inactive”.

Which Potency [2] does the source give for `CC1CC(OC(=O)C(O)c2ccccc2)CC(C)(C)C1` (configuration not stated) here?
Its Potency is “inactive”.

Which outcome [3] does the source give for `C[C@H]1O[C@@H](O[C@H]2[C@@H](O)C[C@H](O[C@H]3[C@@H](O)C[C@H](O[C@H]4CC[C@@]5(C)[C@H](CC[C@@H]6[C@@H]5C[C@@H](O)[C@]5(C)[C@@H](C7=CC(=O)OC7)CC[C@]65O)C4)O[C@@H]3C)O[C@@H]2C)C[C@H](O)[C@@H]1O` here?
The outcome was “inactive”.

And the Potency [4]?
The Potency was “inactive”.

What about the Potency [5] of the same compound?
Its Potency is “inactive”.

What about the Potency [2] of the same compound?
The Potency was “inactive”.

Which outcome [1] does the source give for `NC[C@H]1O[C@H](O[C@H]2[C@H](O)[C@@H](O[C@H]3O[C@H](CO)[C@@H](O)[C@H](N)[C@H]3O)[C@H](N)C[C@@H]2N)[C@H](N)C[C@@H]1O` here?
The outcome was “inactive”.

With `COC(=O)C(CN)c1c[nH]c2ccc(OC)cc12` (configuration not stated) as the compound, how does the outcome [1] read?
Its outcome is “inactive”.

Which outcome [3] does the source give for `CC(C)(C)CC(C)(C)c1cc(Cc2cc(C(C)(C)CC(C)(C)C)cc(-n3nc4ccccc4n3)c2O)c(O)c(-n2nc3ccccc3n2)c1` here?
The outcome was “inactive”.

And the Potency [6]?
Its Potency is “inactive”.

What about the Potency [7] of the same compound?
Its Potency is “inactive”.

Which outcome [1] does the source give for `COc1ccc2nc(NC(=O)Nc3ccccc3)sc2c1` here?
Its outcome is “inactive”.

For `O=C(OCc1ccccc1)c1ccc(O)cc1`, which outcome [1] is on record?
Its outcome is “inactive”.

Which outcome [1] does the source give for `O=C1CCC(c2ccccc2)(C2CCN(Cc3ccccc3)CC2)C(=O)N1` (configuration not stated) here?
Its outcome is “inactive”.

For `O=C(O)[C@@H]1C[C@H](CP(=O)(O)O)CCN1`, which outcome [1] is on record?
The outcome was “inactive”.

With `CCCCC[C@H](O)/C=C/[C@H]1[C@H](O)CC(=O)[C@@H]1CCCCCCC(=O)O` as the compound, how does the activity change, negative = inhibition [1] read?
Its activity change, negative = inhibition is 5.76% [at 6.83 µM].

With `COc1ccc(C[C@H](C)NC[C@@H](O)c2ccc(O)c(NC=O)c2)cc1` as the compound, how does the outcome [1] read?
The outcome was “inactive”.

And the Potency [5]?
The Potency was “inactive”.

And the Potency [2]?
Its Potency is “inactive”.

With `C/C(=C\C(=O)OCCCCCCCCC(=O)O)C[C@@H]1OC[C@H](C[C@@H]2O[C@H]2[C@@H](C)[C@H](C)O)[C@@H](O)[C@H]1O` as the compound, how does the Potency [5] read?
Its Potency is “inactive”.

And the Potency [2]?
Its Potency is “inactive”.

Which outcome [1] does the source give for `CCC(C)[C@@H](N)C(=O)O` (some centres not stated) here?
The outcome was “inactive”.

With `Cc1cc(-c2ccc(N=Nc3c(S(=O)(=O)O)cc4cc(S(=O)(=O)O)cc(N)c4c3O)c(C)c2)ccc1N=Nc1c(S(=O)(=O)O)cc2cc(S(=O)(=O)O)cc(N)c2c1O` as the compound, how does the Potency [6] read?
Its Potency is 2.24 µM (active).

And the outcome [8]?
The outcome was “inactive”.

And the Potency [7]?
The Potency was 2.24 µM (active).

For `N[C@H](CC(=O)O)C(=O)O`, which outcome [1] is on record?
The outcome was “inactive”.

Which results are given for `O=C(O)Cc1cc(I)c(Oc2ccc(O)c(I)c2)c(I)c1`?
outcome [3]: inactive; Potency [9]: 15.6 µM (active); Potency [6]: 2.21 µM (active) and 10 µM (active); Potency [5]: 7.08 µM (active); Potency [2]: 3.16 µM (active); Potency [7]: 2.21 µM (active) and 7.94 µM (active)
